# According to article PMC7862700, “An all-to-all approach to the identification of sequence-specific readers for epigenetic DNA modifications on cytosine”:
# Tests used:
# Assay in all cases: DAPPL (digital affinity profiling via proximity ligation, sequencing); 10 mM Tris-HCl pH 7.5, 50 mM NaCl, 1 mM DTT, 4% glycerol, room temperature, 30 min; GST-TFs on glutathione beads, 16-mer random dsDNA library, 0.1% formaldehyde crosslink after washing; high values mean tight binding
# FLI1 = biological target: T1, FLI1 (Homo sapiens, UniProt Q01543 1-452); conditions: protein: recombinant; tags: N-terminal GST; dsDNA, one strand shown
# T1 sequence: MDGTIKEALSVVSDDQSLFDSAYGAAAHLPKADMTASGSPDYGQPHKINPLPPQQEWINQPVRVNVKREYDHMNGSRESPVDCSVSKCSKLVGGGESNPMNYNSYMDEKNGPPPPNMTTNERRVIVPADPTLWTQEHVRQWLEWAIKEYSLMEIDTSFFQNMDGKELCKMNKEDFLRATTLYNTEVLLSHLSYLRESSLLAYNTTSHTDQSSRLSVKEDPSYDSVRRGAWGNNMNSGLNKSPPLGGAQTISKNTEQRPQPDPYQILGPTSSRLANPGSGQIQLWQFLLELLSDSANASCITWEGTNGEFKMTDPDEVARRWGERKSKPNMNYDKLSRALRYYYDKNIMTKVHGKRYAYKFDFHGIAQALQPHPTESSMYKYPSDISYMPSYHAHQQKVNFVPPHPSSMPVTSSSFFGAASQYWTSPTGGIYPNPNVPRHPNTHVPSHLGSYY
# Outline: (§1)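 A tag-only sample was pooled with DNA-barcoded human transcription factors that had been expressed in yeast as GST fusions and captured on glutathione beads. The pools were incubated for 30 min at room temperature with 200 nmole of a random double-stranded 16-mer DNA library in Tris/NaCl/DTT/glycerol buffer, then washed, crosslinked with 0.1% formaldehyde, proximity-ligated (BsaI/T4 ligase, 1 h, 37 °C), PCR-amplified and sequenced on an Illumina NextSeq500. Binding signal is each hexamer's read frequency for a factor divided by its frequency for the tag-only sample.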
# ELK1 = biological target: T2, ELK1 (Homo sapiens, UniProt P19419 1-428); conditions: protein: recombinant; tags: N-terminal GST; dsDNA, one strand shown
# T2 sequence: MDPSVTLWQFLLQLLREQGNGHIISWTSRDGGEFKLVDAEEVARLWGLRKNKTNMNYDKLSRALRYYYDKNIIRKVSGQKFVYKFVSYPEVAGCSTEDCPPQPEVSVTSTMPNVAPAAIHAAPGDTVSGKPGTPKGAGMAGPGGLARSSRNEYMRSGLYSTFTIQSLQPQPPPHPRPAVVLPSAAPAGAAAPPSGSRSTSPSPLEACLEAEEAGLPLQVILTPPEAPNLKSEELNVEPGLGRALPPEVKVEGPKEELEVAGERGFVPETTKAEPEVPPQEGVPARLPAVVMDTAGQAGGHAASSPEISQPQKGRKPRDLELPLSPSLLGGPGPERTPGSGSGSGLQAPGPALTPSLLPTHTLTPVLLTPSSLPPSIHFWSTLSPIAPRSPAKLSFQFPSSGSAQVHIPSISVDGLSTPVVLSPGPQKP
# Outline: as §1
# GABPA = biological target: T3, GABPA (Homo sapiens, UniProt Q06546 1-454); conditions: protein: recombinant; tags: N-terminal GST; dsDNA, one strand shown
# T3 sequence: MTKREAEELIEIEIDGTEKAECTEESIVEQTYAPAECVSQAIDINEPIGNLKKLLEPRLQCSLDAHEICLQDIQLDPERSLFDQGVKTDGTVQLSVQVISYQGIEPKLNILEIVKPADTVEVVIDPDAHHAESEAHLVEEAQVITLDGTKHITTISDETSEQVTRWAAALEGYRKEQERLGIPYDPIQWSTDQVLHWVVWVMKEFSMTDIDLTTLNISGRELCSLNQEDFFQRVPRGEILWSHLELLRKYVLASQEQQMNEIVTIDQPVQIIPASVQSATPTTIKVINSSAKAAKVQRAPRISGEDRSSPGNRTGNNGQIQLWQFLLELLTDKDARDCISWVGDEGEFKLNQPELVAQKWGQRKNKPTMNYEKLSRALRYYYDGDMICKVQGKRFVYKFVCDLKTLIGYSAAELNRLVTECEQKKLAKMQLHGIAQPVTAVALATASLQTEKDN
# Outline: as §1
# ERG = biological target: T4, ERG (Homo sapiens, UniProt P11308 1-479); conditions: protein: recombinant; tags: N-terminal GST; dsDNA, one strand shown
# T4 sequence: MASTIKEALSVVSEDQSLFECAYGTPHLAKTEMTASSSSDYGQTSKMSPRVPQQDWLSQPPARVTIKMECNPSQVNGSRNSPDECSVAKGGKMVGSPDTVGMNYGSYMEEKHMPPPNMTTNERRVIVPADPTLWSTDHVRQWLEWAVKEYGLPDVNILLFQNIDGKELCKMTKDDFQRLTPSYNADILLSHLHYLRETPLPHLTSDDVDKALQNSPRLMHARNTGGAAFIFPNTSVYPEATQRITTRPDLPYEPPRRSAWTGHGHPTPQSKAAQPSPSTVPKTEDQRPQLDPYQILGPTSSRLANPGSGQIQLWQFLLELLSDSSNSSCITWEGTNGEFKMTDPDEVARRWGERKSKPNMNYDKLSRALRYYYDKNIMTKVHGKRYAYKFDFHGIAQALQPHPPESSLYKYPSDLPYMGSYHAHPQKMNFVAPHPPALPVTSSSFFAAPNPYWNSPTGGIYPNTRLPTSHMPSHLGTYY
# Outline: as §1
# ELF1 = ELF1 (Homo sapiens, UniProt P32519 1-619); conditions: protein: recombinant; tags: N-terminal GST; dsDNA, one strand shown
# ELF1, sequence (P32519 whole entry): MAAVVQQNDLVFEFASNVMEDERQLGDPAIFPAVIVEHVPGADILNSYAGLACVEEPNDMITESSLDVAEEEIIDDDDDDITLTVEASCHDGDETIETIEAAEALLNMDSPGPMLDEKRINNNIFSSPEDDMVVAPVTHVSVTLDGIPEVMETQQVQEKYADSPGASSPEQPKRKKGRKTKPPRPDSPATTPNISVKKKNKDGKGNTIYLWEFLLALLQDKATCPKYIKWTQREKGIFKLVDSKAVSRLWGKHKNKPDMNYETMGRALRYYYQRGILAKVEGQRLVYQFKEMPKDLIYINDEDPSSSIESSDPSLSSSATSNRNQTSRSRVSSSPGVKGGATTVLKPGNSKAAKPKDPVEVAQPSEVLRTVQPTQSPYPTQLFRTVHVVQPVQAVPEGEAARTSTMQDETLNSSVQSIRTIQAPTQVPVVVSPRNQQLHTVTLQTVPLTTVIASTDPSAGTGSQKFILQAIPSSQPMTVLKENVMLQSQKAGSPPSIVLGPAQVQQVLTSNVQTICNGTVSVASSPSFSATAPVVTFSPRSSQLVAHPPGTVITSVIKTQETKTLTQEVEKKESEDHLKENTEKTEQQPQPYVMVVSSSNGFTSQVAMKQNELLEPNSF
# Outline: as §1
# EHF = biological target: T5, EHF (Homo sapiens, UniProt Q9NZC4 1-300); conditions: protein: recombinant; tags: N-terminal GST; dsDNA, one strand shown
# T5 sequence: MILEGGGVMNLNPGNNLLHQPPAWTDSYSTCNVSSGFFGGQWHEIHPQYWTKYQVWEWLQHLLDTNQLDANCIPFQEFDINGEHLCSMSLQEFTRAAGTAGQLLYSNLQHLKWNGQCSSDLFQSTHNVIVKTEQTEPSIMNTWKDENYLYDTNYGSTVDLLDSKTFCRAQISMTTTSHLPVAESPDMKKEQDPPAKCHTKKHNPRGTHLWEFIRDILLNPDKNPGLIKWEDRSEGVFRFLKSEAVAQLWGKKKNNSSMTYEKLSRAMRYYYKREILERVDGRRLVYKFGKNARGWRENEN
# Outline: as §1
# SPI1 = SPI1 (Homo sapiens, UniProt P17947 1-270); conditions: protein: recombinant; tags: N-terminal GST; dsDNA, one strand shown
# Outline: as §1
# SPIB = SPIB (Homo sapiens, UniProt Q01892 1-262); conditions: protein: recombinant; tags: N-terminal GST; dsDNA, one strand shown
# SPIB, sequence (Q01892 whole entry): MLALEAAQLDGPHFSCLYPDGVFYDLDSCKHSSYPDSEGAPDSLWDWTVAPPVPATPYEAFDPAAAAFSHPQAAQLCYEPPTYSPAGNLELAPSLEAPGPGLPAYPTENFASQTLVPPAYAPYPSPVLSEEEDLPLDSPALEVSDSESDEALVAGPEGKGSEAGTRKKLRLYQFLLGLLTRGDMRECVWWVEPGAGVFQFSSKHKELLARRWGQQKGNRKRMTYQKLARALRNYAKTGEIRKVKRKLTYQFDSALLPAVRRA
# Outline: as §1
# ELK3 = biological target: T6, ELK3 (Homo sapiens, UniProt P41970 1-407); conditions: protein: recombinant; tags: N-terminal GST; dsDNA, one strand shown
# T6 sequence: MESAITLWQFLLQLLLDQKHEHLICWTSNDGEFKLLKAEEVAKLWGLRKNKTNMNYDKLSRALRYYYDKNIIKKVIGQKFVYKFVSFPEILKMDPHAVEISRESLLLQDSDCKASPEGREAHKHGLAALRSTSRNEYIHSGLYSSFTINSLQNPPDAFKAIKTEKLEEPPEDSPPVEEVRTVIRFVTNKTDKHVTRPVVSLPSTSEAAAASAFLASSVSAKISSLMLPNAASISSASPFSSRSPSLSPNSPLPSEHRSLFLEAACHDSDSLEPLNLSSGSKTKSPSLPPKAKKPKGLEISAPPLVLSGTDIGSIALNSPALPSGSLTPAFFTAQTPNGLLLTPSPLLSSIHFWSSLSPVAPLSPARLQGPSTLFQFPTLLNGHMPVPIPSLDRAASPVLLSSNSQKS
# Outline: as §1
# FEV = biological target: T7, FEV (Homo sapiens, UniProt Q99581 1-238); conditions: protein: recombinant; tags: N-terminal GST; dsDNA, one strand shown
# T7 sequence: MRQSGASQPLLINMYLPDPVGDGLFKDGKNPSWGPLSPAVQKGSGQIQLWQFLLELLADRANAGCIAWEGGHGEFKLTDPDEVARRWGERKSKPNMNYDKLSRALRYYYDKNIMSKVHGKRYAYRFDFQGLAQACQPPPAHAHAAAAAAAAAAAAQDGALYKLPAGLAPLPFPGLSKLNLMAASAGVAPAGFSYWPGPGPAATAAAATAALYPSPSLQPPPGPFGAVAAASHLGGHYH
# Outline: as §1
# ETV5 = ETV5 (Homo sapiens, UniProt P41161 1-510); conditions: protein: recombinant; tags: N-terminal GST; dsDNA, one strand shown
# ETV5, sequence (P41161 whole entry): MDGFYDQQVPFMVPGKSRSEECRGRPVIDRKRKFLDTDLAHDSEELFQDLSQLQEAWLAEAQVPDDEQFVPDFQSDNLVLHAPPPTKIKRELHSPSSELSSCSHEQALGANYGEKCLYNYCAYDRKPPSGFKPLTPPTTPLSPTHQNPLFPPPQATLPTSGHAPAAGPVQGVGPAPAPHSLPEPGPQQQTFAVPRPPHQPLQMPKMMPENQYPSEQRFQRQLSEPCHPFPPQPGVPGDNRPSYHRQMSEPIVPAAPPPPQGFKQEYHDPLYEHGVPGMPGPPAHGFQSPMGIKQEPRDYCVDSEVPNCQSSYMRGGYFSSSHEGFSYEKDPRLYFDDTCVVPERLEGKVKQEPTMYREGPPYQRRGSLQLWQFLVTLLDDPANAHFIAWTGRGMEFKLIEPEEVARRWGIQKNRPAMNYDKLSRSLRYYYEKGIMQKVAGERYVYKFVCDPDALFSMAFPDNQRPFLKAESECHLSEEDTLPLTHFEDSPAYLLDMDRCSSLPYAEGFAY
# Outline: as §1
# HSF1 = HSF1 (Homo sapiens, UniProt Q00613 1-529); conditions: protein: recombinant; tags: N-terminal GST; chain copies: 3; dsDNA, one strand shown
# HSF1, sequence (Q00613 whole entry): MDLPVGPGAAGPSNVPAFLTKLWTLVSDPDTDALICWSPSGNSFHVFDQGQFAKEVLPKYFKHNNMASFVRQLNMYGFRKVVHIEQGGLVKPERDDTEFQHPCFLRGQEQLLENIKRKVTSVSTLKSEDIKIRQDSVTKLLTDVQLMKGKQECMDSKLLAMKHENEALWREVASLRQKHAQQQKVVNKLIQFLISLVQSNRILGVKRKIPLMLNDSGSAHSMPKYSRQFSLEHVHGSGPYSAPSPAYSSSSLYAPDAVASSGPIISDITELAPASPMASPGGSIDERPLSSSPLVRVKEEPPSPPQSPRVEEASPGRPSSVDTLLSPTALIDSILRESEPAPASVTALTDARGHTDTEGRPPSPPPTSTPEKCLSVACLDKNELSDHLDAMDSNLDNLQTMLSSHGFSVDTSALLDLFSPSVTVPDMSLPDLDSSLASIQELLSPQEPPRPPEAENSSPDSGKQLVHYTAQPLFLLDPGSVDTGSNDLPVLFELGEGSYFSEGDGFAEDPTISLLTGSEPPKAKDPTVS
# Outline: as §1
# SPIC = biological target: T8, SPIC (Homo sapiens, UniProt Q8N5J4 1-248); conditions: protein: recombinant; tags: N-terminal GST; dsDNA, one strand shown
# T8 sequence: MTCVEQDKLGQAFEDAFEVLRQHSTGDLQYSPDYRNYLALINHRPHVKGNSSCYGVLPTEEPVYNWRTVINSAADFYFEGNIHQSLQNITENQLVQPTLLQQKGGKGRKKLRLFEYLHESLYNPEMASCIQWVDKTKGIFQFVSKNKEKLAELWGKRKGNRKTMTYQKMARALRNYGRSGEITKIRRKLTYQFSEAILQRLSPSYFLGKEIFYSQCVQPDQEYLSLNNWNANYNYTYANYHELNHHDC
# Outline: as §1
# ELF4 = ELF4 (Homo sapiens, UniProt Q99607 1-663); conditions: protein: recombinant; tags: N-terminal GST; dsDNA, one strand shown
# ELF4, sequence (Q99607 whole entry): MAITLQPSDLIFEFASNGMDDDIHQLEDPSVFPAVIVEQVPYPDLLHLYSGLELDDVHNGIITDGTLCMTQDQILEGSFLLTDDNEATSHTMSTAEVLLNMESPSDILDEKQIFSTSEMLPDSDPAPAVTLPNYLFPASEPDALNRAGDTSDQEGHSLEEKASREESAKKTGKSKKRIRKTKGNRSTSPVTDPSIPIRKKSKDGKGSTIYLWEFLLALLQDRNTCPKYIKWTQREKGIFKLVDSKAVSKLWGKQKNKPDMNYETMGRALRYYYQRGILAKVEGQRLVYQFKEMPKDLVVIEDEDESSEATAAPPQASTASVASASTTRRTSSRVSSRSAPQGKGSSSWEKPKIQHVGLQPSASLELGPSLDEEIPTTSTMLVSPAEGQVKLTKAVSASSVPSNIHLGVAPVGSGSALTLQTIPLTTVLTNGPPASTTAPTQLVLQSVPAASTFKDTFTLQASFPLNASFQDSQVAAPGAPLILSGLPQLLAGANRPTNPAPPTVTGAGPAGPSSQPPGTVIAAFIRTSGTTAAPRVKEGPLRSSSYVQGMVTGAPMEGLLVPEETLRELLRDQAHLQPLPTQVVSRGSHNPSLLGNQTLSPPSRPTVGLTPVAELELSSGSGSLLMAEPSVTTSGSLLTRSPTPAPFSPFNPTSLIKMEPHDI
# Outline: as §1
# ELK4 = biological target: T9, ELK4 (Homo sapiens, UniProt P28324-2 1-405); conditions: protein: recombinant; tags: N-terminal GST; dsDNA, one strand shown
# T9 sequence: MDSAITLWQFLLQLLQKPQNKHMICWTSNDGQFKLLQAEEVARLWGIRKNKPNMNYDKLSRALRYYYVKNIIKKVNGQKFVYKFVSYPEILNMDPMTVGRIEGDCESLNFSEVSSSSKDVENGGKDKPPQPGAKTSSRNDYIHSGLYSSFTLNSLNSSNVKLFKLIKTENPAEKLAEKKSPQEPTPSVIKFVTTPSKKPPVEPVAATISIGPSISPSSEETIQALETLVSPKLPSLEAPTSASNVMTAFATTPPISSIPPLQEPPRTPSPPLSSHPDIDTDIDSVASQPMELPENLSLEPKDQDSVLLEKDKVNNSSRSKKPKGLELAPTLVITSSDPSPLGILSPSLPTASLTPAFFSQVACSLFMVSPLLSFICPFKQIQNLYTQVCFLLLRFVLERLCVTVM
# Outline: as §1
# ETV2 = biological target: T10, ETV2 (Homo sapiens, UniProt O00321 1-342); conditions: protein: recombinant; tags: N-terminal GST; dsDNA, one strand shown
# T10 sequence: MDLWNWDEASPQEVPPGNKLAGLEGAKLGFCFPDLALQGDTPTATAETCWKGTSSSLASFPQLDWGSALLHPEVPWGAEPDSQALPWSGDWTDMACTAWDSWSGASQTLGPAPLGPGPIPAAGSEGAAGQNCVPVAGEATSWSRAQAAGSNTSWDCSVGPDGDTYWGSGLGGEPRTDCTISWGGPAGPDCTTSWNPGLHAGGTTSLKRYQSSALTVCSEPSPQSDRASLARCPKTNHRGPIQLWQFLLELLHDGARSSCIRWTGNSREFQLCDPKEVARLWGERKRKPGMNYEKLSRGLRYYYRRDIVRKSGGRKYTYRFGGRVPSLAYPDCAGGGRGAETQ
# Outline: as §1
# ELF3 = biological target: T11, ELF3 (Homo sapiens, UniProt P78545 1-371); conditions: protein: recombinant; tags: N-terminal GST; dsDNA, one strand shown
# T11 sequence: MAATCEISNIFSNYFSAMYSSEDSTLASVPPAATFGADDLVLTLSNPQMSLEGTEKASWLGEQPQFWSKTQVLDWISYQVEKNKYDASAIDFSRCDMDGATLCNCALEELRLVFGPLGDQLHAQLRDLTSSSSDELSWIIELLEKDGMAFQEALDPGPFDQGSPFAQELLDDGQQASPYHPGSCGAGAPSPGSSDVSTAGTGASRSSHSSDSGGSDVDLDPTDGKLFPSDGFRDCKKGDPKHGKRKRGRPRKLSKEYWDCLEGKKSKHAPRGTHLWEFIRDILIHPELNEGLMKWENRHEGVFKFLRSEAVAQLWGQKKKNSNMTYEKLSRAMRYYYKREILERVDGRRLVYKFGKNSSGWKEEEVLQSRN
# Outline: as §1
# CRX = CRX (Homo sapiens, UniProt O43186 1-299); conditions: protein: recombinant; tags: N-terminal GST; dsDNA, one strand shown
# CRX, sequence (O43186 whole entry): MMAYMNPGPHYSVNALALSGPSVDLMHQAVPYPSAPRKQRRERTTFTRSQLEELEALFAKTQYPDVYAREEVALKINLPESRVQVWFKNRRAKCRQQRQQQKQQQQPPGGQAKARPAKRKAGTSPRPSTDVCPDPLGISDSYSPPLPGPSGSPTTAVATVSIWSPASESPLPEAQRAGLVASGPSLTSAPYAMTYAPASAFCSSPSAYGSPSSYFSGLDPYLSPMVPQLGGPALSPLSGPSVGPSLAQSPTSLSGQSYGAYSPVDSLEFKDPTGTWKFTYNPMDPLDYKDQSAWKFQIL
# Outline: as §1
# ETV1 = ETV1 (Homo sapiens, UniProt P50549 1-477); conditions: protein: recombinant; tags: N-terminal GST; dsDNA, one strand shown
# ETV1, sequence (P50549 whole entry): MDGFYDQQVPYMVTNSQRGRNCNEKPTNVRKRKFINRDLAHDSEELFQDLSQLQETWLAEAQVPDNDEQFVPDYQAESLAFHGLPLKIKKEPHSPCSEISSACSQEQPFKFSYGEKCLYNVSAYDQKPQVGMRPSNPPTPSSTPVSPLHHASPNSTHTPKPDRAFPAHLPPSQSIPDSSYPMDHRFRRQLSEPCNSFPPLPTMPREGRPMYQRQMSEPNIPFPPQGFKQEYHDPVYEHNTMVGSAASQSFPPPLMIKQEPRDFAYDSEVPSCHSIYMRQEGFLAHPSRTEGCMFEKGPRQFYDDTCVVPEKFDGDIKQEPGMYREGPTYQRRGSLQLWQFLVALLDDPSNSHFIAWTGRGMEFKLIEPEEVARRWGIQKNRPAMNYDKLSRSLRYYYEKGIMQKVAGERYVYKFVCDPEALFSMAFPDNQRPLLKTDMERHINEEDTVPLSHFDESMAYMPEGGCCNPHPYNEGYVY
# Outline: as §1
sequence,measurement,setting,value
CCGCAC,binding signal,FLI1,"1.45 fold enrichment (6-mer frequency, TF over GST control)"
same,binding signal,ELK1,"1.45 fold enrichment (6-mer frequency, TF over GST control)"
same,binding signal,GABPA,"1.5 fold enrichment (6-mer frequency, TF over GST control)"
same,binding signal,ERG,"1.42 fold enrichment (6-mer frequency, TF over GST control)"
same,binding signal,ELF1,"1.55 fold enrichment (6-mer frequency, TF over GST control)"
same,binding signal,EHF,"1.5 fold enrichment (6-mer frequency, TF over GST control)"
same,binding signal,SPI1,"1.52 fold enrichment (6-mer frequency, TF over GST control)"
same,binding signal,SPIB,"1.41 fold enrichment (6-mer frequency, TF over GST control)"
same,binding signal,ELK3,"1.52 fold enrichment (6-mer frequency, TF over GST control)"
same,binding signal,FEV,"1.42 fold enrichment (6-mer frequency, TF over GST control)"
same,binding signal,ETV5,"1.4 fold enrichment (6-mer frequency, TF over GST control)"
same,binding signal,HSF1,"1.13 fold enrichment (6-mer frequency, TF over GST control)"
same,binding signal,SPIC,"1.27 fold enrichment (6-mer frequency, TF over GST control)"
same,binding signal,ELF4,"1.5 fold enrichment (6-mer frequency, TF over GST control)"
same,binding signal,ELK4,"1.3 fold enrichment (6-mer frequency, TF over GST control)"
same,binding signal,ETV2,"1.39 fold enrichment (6-mer frequency, TF over GST control)"
same,binding signal,ELF3,"1.39 fold enrichment (6-mer frequency, TF over GST control)"
same,binding signal,CRX,"1.02 fold enrichment (6-mer frequency, TF over GST control)"
same,binding signal,ETV1,"1.47 fold enrichment (6-mer frequency, TF over GST control)"
